Test results taken from PubChem BioAssay (Tox21).
Records with an inconclusive call do not appear. The source made the active and inactive calls. Unless noted, calls follow the shape of the dose curve; as a rule, active = well fitted curve in the direction sought with a large enough effect in the repeat runs; inconclusive = weak or mixed curves; inactive = no such curve, though single readings can be large; an effect the other way counts as inactive or inconclusive.

How the values were obtained:
[1] = qHTS assay to identify small molecule agonists of the constitutive androstane receptor (CAR) signaling pathway - cell viability counter screen (AID 1224836); settings: HepG2-CYP2B6-hCAR viability, CellTiter-Fluor, 23 h, PK11195 added to every well; series mostly up to 92.4 µM; also: nearly all actives have a fitted effect of over 45% in size
Summary of the method: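 HepG2-CYP2B6-hCAR, 2500 cells/well, 4 h pre-incubation; cpd 15 conc + PK11195 0.75 uM final; 23 h, 37 C/5% CO2; CellTiter-Fluor, fluorescence.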

[2] = target: Nuclear receptor subfamily 1 group I member 3 (Homo sapiens) (UniProt Q14994); experiment: qHTS assay to identify small molecule antagonists of the constitutive androstane receptor (CAR) signaling pathway (AID 1224838); settings: HepG2-CYP2B6-hCAR luciferase, CITCO-stimulated, 24 h; series mostly up to 92.4 µM; also: nearly all actives have a fitted effect of over 40% in size
Nuclear receptor subfamily 1 group I member 3 (Homo sapiens), sequence (Q14994 whole entry, looked up): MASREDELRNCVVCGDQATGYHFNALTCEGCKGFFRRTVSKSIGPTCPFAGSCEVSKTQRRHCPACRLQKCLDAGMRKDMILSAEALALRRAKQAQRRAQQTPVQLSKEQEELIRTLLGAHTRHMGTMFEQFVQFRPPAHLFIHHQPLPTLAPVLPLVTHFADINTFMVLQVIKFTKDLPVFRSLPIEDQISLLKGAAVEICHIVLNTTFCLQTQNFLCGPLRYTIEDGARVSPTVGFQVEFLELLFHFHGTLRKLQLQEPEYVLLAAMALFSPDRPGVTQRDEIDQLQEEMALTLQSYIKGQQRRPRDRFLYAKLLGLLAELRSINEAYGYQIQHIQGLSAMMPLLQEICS
Summary of the method: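 CITCO-stimulated (50 nM final) HepG2 cells stably transfected with hCAR and CYP2B6-2.2kb luciferase were exposed to compounds at 15 concentrations for 24 h at 37 C/5% CO2. A luciferase reagent was added and luminescence recorded after 30 min.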

[3] = target: Nuclear receptor subfamily 1 group I member 3 (Homo sapiens) (UniProt Q14994); experiment: qHTS assay to identify small molecule agonists of the constitutive androstane receptor (CAR) signaling pathway (AID 1224839); settings: HepG2 hCAR CYP2B6-luciferase, agonist mode, 24 h; series mostly up to 42.5 µM;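 also: HepG2 cells stably carrying human CAR and a CYP2B6 luciferase reporter; nearly all actives have a fitted effect of over 15% in size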
Summary of the method: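 HepG2-CYP2B6-hCAR cells, 2500/well, 4 h pre-incubation; compounds 15 conc.; PK11195 0.75 uM final; 24 h, 37 C/5% CO2; ONE-Glo luciferase read.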

[4] = qHTS assay to identify small molecule antagonists of the estrogen related receptor signaling pathway with the pleiotropic PPARgamma coactivator (PGC) from Tox21 10K library - cell viability counter screen (AID 1224840; active = well fitted cell-killing curve with a large enough effect in the repeat runs, not every such curve was filed as active; also: nearly all actives have a fitted effect of over 40% in size); settings: PGC/ERR reporter cells viability, CellTiter-Fluor, 17.5 h; series mostly up to 92.4 µM
Summary of the method: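 Viability counter screen, PGC/ERR cells: 17.5 h compound exposure at 37 C, CellTiter-Fluor fluorescence endpoint.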

[5] = target: Thyrotropin receptor (Homo sapiens) (UniProt P16473); experiment: qHTS assay to identify small molecule agonists of the thyroid stimulating hormone receptor (TSHR) signaling pathway (AID 1224843; calls by dose curve; also: nearly all actives have a fitted effect of over 45% in size); settings: TSHR-HEK293 cells, cAMP HTRF, agonist mode, 30 min; series mostly up to 92.4 µM
Thyrotropin receptor (Homo sapiens), sequence (P16473 whole entry, looked up): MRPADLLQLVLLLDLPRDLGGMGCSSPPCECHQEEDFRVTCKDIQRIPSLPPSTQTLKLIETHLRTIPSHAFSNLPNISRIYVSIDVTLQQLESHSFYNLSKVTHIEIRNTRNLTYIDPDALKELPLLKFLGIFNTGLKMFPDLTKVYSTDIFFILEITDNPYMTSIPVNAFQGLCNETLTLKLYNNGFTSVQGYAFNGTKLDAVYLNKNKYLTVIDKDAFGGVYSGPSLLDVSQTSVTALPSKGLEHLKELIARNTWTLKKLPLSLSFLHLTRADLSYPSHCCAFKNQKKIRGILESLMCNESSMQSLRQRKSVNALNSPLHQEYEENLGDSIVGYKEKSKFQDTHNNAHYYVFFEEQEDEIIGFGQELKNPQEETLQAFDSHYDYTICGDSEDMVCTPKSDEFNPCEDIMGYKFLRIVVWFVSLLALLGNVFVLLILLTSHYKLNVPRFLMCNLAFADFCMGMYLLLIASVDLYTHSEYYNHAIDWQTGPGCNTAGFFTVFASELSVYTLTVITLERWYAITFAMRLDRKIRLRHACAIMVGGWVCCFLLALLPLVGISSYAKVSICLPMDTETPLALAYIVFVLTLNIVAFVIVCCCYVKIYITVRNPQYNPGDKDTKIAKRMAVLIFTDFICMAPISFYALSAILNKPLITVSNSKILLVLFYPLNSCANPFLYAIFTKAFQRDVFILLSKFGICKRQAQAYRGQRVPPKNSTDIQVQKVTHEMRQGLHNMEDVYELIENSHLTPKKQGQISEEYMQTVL
Summary of the method: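 Agonist-mode screen: TSHR HEK293 cells received test chemicals for half an hour at room temperature, then HTRF cAMP detection reagents for one hour prior to fluorescence measurement. Each chemical ran as a 15-concentration series, triplicated.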

[6] = qHTS assay to identify small molecule agonists of the hypoxia (HIF-1) signaling pathway - cell viability counter screen (AID 1224844; calls by dose curve; also: nearly all actives have a fitted effect of over 50% in size); settings: HRE-bla ME-180 viability, CellTiter-Glo luminescence, 17 h; series mostly up to 76.8 µM
Summary of the method: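 Same wells as the HIF-1 reporter screen; ME-180 cells carrying HRE-bla, 17 hr treatment at 37C; CellTiter-Glo luminescence read after 30 min at room temperature.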

[7] = qHTS assay to identify small molecule antagonists of the constitutive androstane receptor (CAR) signaling pathway - cell viability counter screen (AID 1224837); settings: HepG2-CYP2B6-hCAR viability, CellTiter-Fluor, 23 h, co-treated with 50 nM CITCO; series mostly up to 92.4 µM; also: nearly all actives have a fitted effect of over 45% in size
Summary of the method: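 In quantitative HTS format, compounds at 15 concentrations were applied to HepG2 cells double-transfected with hCAR and CYP2B6-2.2kb under 50 nM CITCO stimulation; live-cell protease activity was read after 23 hr via CellTiter-Fluor.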

[8] = qHTS assay to identify small molecule antagonists of the estrogen related receptor signaling pathway with the pleiotropic PPARgamma coactivator (PGC) from Tox21 10K library (AID 1224841; call rule not given here; also: actives are mostly falling curves and most rising ones were filed inactive; nearly all actives have a fitted effect of over 50% in size); settings: PGC/ERR reporter cell line, ONE-Glo luciferase, 18 h; series mostly up to 92.4 µM
Summary of the method: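 In the PGC/ERR line, DMSO solutions of test chemicals are pin-delivered to 2,000 cells/well six hours after dispensing. Following eighteen hours' incubation, One-Glo reagent is added and luminescence recorded.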

[9] = qHTS assay to identify small molecule agonists of the estrogen related receptor signaling pathway with the pleiotropic PPARgamma coactivator (PGC) from Tox21 10K library (AID 1224842); settings: PGC/ERR reporter cell line, luciferase ONE-Glo, 18 h; series mostly up to 92.4 µM; also: nearly all actives have a fitted effect of over 15% in size
Summary of the method: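 PGC/ERR reporter cell line, 2,000 cells per well, incubated 6 h at 37 C before 23 nL compound in DMSO was added. After 18 h at 37 C, One-Glo luminescence read following 30 min at room temperature.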

Measured: Potency

Cc1oc(-c2ccccc2)nc1CCOc1cccc2c1ccn2CCC(=O)O
not listed: [7] | [8] | [9]
inactive: all other assays above

CCCCO
inactive: [1] | [7] | [4] | [5] | [6]

CC(C)O.CC(C)O.CCOC(=O)/C=C(\C)O.CCOC(=O)/C=C(\C)O.[Ti]
inactive: [1] | [4] | [5] | [6]

Nc1c(CC(=O)O)cccc1C(=O)c1ccc(Br)cc1
inactive: [1] | [7] | [5] | [6]

CCCCCCc1ccc(-c2ccc(C#N)cc2)cc1
not listed: [3] | [7]
inactive: all other assays above

CC(=O)[O][Al]
inactive: [7] | [4] | [8] | [9] | [6]
